Records with an inconclusive call do not appear. Activity calls are given as the source filed them. Calls come from the whole dose curve; as a rule, active = well fitted activation curve with a large enough effect in the signal ratio in the repeat runs (not every such curve was filed as active); inconclusive = weak or mixed curves; inactive = flat fitted curve, though single readings scatter; the % refers to the signal ratio.

A short description of the assay: qHTS assay to identify small molecule agonists of the hypoxia (HIF-1) signaling pathway (AID 1224846). Particulars: HRE-bla ME-180 cells, beta-lactamase ratio, 17 h; series mostly up to 76.8 µM. The text has this: U.S. Tox21 Program National Center for Advancing Translational Sciences [NCATS] NIH Chemical Genomics Center [NCGC] U.S. Environmental Protection Agency [EPA] National Institutes of Environmental Health Sciences [NIEHS] National Toxicology Program [NTP] U.S. Food and Drug Administration [FDA] Tox21 Assay Overview: Hypoxia-inducible factor-1 (HIF-1) is the major hypoxia-regulated transcription factor that controls cellular responses to low oxygen concentration. HIF-1 is composed of two subunits: hypoxia responsive HIF-1-alpha and constitutively expressed HIF-1-beta, which is also known as aryl hydrocarbon receptor nuclear translocator. During hypoxic conditions, HIF-1-alpha heterodimerizes with HIF-1-beta and translocates into the nucleus where the HIF-1 complex binds to the hypoxia-response element (HRE) and activates expression of target genes such as VEGF (vascular endothelial growth factor). The HIF-1 pathway is essential to normal growth and development, and is involved in the pathophysiology of cancer, inflammation, and ischemia. Using a beta-lactamase reporter-gene under control of the hypoxia response element, a cell-based assay [CellSensor(TM) HRE-bla ME-180 from Life Technologies, Carlsbad, CA] was used to measure hypoxia-induced signaling. Tox21 10K library compounds were measured for their ability to induce the reporter gene activity.
Tox21 Assay Protocol Summary: HRE-bla ME-180 cells were dispensed at 2,000 cells per well in 6 uL of assay medium containing 0.5% dialyzed FBS into black wall/clear-bottom 1536-well plates using a Multidrop Combi (Thermo Scientific, Waltham, MA) dispenser. After the assay plates were incubated at 37C and 5% CO2 for 5 hrs, 23 nL of compounds dissolved in DMSO, positive controls or DMSO only was transferred to each well of the assay plate using a Pintool station (Kalypsys, San Diego, CA). The assay plates were incubated at 37C and 5% CO2 for 17 hrs. One uL of LiveBLAzerTM B/G FRET substrate (CCF4-AM) (Life Technologies) was added to each well using a Flying Reagent Dispenser (Aurora Discovery, San Diego, CA).
A general note: In qHTS, concentration-response curves come from the screen itself.
Regarding `CCCCCCCCCCCCN`, the result was inactive.

Turning to `CCc1ccccc1O`, the result was inactive.

For `CC#C[C@]1(O)CC[C@H]2[C@@H]3CCC4=CC(=O)CCC4=C3[C@@H](c3ccc(N(C)C)cc3)C[C@@]21C`, the outcome was inactive.

Regarding `Clc1cc(Cl)c(Cl)cc1Cl`, the outcome was inactive.

With `OCC#CCO`, the outcome was inactive.

Regarding `Cc1ccc(C)c(C)c1`, the result was inactive.

On to `CCCCCCCCCC(=O)O`, for which the result was inactive.

On to `COC(=O)c1ccccc1O`, for which the outcome was inactive.

Regarding `COCC(=O)O`, the outcome was inactive.

For `O=C1CCCCC1`, the outcome was inactive.

`OCC1CCCO1` (stereo not given): the result was inactive.

On to `CCCCC(CC)COC(=O)CCCCCCCC(=O)OCC(CC)CCCC` (stereo not given), for which the result was inactive.

With `NC(=O)NNc1ccccc1`, the outcome was inactive.

`C=C1C2CCC(C2)C1(C)C` (stereo not given): the result was inactive.

On to `C/C=C(C)/C=C/C=C(C)C`, for which the outcome was inactive.

For the compound `O=C1O[C@H](CO)[C@@H](O)[C@H](O)[C@H]1O`, the outcome was inactive.

Turning to `COCC(C)O` (stereo not given), the result was inactive.

With `O=S(=O)(Oc1ccc(Cl)cc1Cl)c1ccccc1`, the result was inactive.

For the compound `Oc1ccc2ccccc2c1`, the result was inactive.

In the case of `CCC(=O)O`, the outcome was inactive.

Take `Cc1cc(O)cc(C)c1Cl`: the result was inactive.

With `NS(=O)(=O)c1cc2c(cc1Cl)NC=NS2(=O)=O`, the outcome was inactive.

Regarding `CC(C)Cc1ccccc1`, the outcome was inactive.

As to `CC1(C)CC(N=C=O)CC(C)(CN=C=O)C1` (stereo not given), the result was inactive.

`CC1=C(/C=C/C(C)=C/C=C/C(C)=C/CO)C(C)(C)CCC1`: the outcome was inactive.

Take `O=C(c1ccc(O)cc1)c1ccc(O)cc1O`: the result was inactive.

Turning to `CCCCC(CC)C(=O)OCCOCCOCCOC(=O)C(CC)CCCC` (stereo not given), the result was inactive.

For the compound `O=[N+]([O-])c1cccc(Cl)c1`, the result was inactive.

In the case of `CCCCCCCCCCC=CC1CC(=O)OC1=O` (stereo not given), the outcome was inactive.

In the case of `S=c1nc[nH]c2nc[nH]c12`, the outcome was inactive.

On to `Cc1cc(=O)[nH]c(C(C)C)n1`, for which the result was inactive.

Regarding `OCCOCCOCCOCCO`, the result was inactive.

Turning to `C=C(C)C(=O)OCC(CC)(COC(=O)C(=C)C)COC(=O)C(=C)C`, the result was inactive.

Consider `CCCCCCOC(C)=O`, for which the outcome was inactive.

For the compound `CCC(C)C=O` (stereo not given), the result was inactive.

For `CC1=CC[C@H]2C[C@@H]1C2(C)C`, the outcome was inactive.

For `C=C(C)C(=O)OCCCCCC`, the result was inactive.

Consider `CC(=O)Nc1ccc(C(=O)O)cc1`, for which the outcome was inactive.

For `NCc1cccc(CN)c1`, the result was inactive.

Regarding `Clc1ccc(Cl)c(Cl)c1Cl`, the outcome was inactive.

The record behind these values is PubChem BioAssay (Tox21).
